The record followed here is PubChem BioAssay (NCI).

Some test systems named below: HCT-15 colon; HT29 colon; SNB-75 CNS; SNB-19 CNS; U251 CNS; PC-3 prostate; SK-MEL-5 melanoma; UACC-62 melanoma; LOX IMVI melanoma; SK-MEL-28 melanoma.
Common to all, as to assay: NCI-60 one-dose screen, 48 h (100 = growth as untreated, 0 = no growth, -100 = all killed)
Common to all, as to details: 10 µM unless noted

The panel holds about 83,000 compounds, 20% with a hit somewhere; the sample as a whole holds those more often.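 Negative percent growth values reflect cell death: -40 means 40% of the cells present at the start died, and -100 means all died.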 Unmarked numbers belong to inactive results. Active and inactive are the calls of the source. Rule for the calls: active = growth percent below 10; inactive = the rest.

With `O=C(O)Cc1ccc2c(c1)Cc1cccnc1O2`, the growth with HCT-15 colon is 103%; in the experiment with HT29 colon, 99.8%; with SNB-75 CNS it was 87.9%; in the experiment with SNB-19 CNS, 107%; in the experiment on U251 CNS, 102%; in the experiment with PC-3 prostate it was 101%. Also, the growth in the experiment on SK-MEL-5 melanoma is 99.5%; in the experiment with UACC-62 melanoma, 109%; with LOX IMVI melanoma, 100%; in the experiment with SK-MEL-28 melanoma, 109%.
As for `COC1=CC(c2ccc[nH]2)=N/C1=C\c1[nH]c(C)c(C(=O)CCC(=O)Oc2ccc3c(c2)CCC2C3CC[C@]3(C)[C@@H](O)CC[C@@H]23)c1C` (stereo not given in full), the growth in the experiment with HCT-15 colon is -48% (active); with HT29 colon, 6.68% (active); with SNB-75 CNS, 12.1%; in the experiment with SNB-19 CNS it was 37.2%; in the experiment on U251 CNS, -48.4% (active); in the experiment with PC-3 prostate it was 17.8%. Moreover, the growth in the experiment on SK-MEL-5 melanoma was -84.2% (active); with UACC-62 melanoma, -41.8% (active); in the experiment with LOX IMVI melanoma it was -81.7% (active); in the experiment on SK-MEL-28 melanoma, 41.2%.
For `Oc1ccc(Cl)cc1-c1cc(-c2ccc(Cl)cc2)n[nH]1`, the growth in the experiment on HCT-15 colon is 25%; with HT29 colon, 103%; in the experiment with SNB-75 CNS, 59.1%; in the experiment on SNB-19 CNS, 81.2%; in the experiment with U251 CNS, 59.3%; in the experiment on PC-3 prostate, 45.6%. For the same compound, the growth is 70.9% with SK-MEL-5 melanoma, 64% in the experiment with UACC-62 melanoma, 58.2% with LOX IMVI melanoma and 87.6% in the experiment with SK-MEL-28 melanoma.
With `Clc1ccc(/C=C/c2nc(N3CCOCC3)c3nc(Cl)c(Cl)cc3n2)cc1`, the growth was 94.3% in the experiment on HCT-15 colon; 105% with HT29 colon; 94.3% with SNB-75 CNS; 101% with SNB-19 CNS; 103% in the experiment with U251 CNS; 102% in the experiment with PC-3 prostate. The growth is 90.2% in the experiment with SK-MEL-5 melanoma, 106% in the experiment on UACC-62 melanoma, 99.8% in the experiment with LOX IMVI melanoma and 111% in the experiment on SK-MEL-28 melanoma.
On to `COc1cc(NS(C)(=O)=O)ccc1Nc1c2ccc([N+](=O)[O-])cc2nc2c(C)cccc12`, for which the growth in the experiment on HCT-15 colon was 12.4%; in the experiment on HT29 colon, -0.0847% (active); in the experiment on SNB-75 CNS, 5.27% (active); with SNB-19 CNS, 21.2%; in the experiment with U251 CNS, 0.458% (active); with PC-3 prostate it was 8.53% (active). Also, the growth in the experiment with SK-MEL-5 melanoma is -0.826% (active); in the experiment on UACC-62 melanoma, 16.2%; in the experiment with LOX IMVI melanoma, -3.95% (active); with SK-MEL-28 melanoma, 41.7%.
In the case of `COC1=CC(c2ccc[nH]2)=N/C1=C\c1[nH]c(C)c(CCCn2cc(CCCCCCCCC[C@@H]3Cc4cc(O)ccc4C4CC[C@]5(C)[C@@H](O)CC[C@H]5C43)nn2)c1C` (stereo not given in full), the growth with HCT-15 colon is 35%; with HT29 colon it was 23.6%; in the experiment with SNB-75 CNS it was 88.8%; with SNB-19 CNS, 77.7%; in the experiment on U251 CNS it was 44.1%; in the experiment with PC-3 prostate, 45%. The growth in the experiment with SK-MEL-5 melanoma is 35.5%; in the experiment with UACC-62 melanoma it was 12.9%; in the experiment with LOX IMVI melanoma, 13.4%; in the experiment on SK-MEL-28 melanoma, 75.9%.
On to `COc1cc(NC(=O)CSc2nc3ccc(C)cc3c(=O)n2-c2ccccc2)cc(OC)c1OC`, for which the growth in the experiment with HCT-15 colon was 81.1%; in the experiment on HT29 colon, 109%; in the experiment on SNB-75 CNS, 57.4%; in the experiment on SNB-19 CNS, 88%; in the experiment on U251 CNS, 93.9%; in the experiment with PC-3 prostate, 82%. For the same compound, the growth in the experiment with SK-MEL-5 melanoma was 77.8%; with UACC-62 melanoma, 77.5%; with LOX IMVI melanoma it was 75.9%; in the experiment with SK-MEL-28 melanoma, 83.7%.
On to `FC(F)(F)c1cccc(-n2nnc3cnc(Nc4ccc(N5CCCCC5)cc4)nc32)c1`, for which the growth was 66.1% in the experiment with HCT-15 colon; 74.3% in the experiment on HT29 colon; 65.7% in the experiment with SNB-75 CNS; 94.3% in the experiment with SNB-19 CNS; 62.9% with U251 CNS; 50.2% in the experiment with PC-3 prostate. Moreover, the growth is 86.7% in the experiment on SK-MEL-5 melanoma, 48.2% in the experiment with UACC-62 melanoma, 90% in the experiment with LOX IMVI melanoma and -0.691% (active) in the experiment on SK-MEL-28 melanoma.
Consider `COC1=CC(c2ccc[nH]2)=N/C1=C\c1[nH]c(C)c(C(=O)CCCCC(=O)NCc2ccccc2)c1C`, for which the growth in the experiment with HCT-15 colon was -19.5% (active); in the experiment with HT29 colon, -49% (active); with SNB-75 CNS, 21.7%; in the experiment on SNB-19 CNS it was 77.1%; with U251 CNS, 10.6%; with PC-3 prostate it was -13.9% (active). For the same compound, the growth in the experiment with SK-MEL-5 melanoma was 43.9%; with UACC-62 melanoma, 89.4%; with LOX IMVI melanoma, -56.3% (active); with SK-MEL-28 melanoma, 140%.
As to `COc1ccc(S(=O)(=O)Nc2cc(/C=C\c3cc(OC)c(OC)c(OC)c3)cc(OC)c2OC)cc1OC`, the growth was 24.1% in the experiment on HCT-15 colon; 13.6% in the experiment on HT29 colon; -4.59% (active) in the experiment with SNB-75 CNS; 40% in the experiment with SNB-19 CNS; 23.1% with U251 CNS; 34.3% in the experiment on PC-3 prostate. In addition, the growth in the experiment on SK-MEL-5 melanoma is 23.7%; in the experiment with UACC-62 melanoma, 37.3%; with LOX IMVI melanoma, 48.2%; in the experiment with SK-MEL-28 melanoma it was 52.5%.
Consider `O=C(O)C(=Cc1c2ccccc2cc2ccccc12)C(=O)O`, for which the growth in the experiment with HCT-15 colon was 106%; with HT29 colon, 105%; in the experiment on SNB-75 CNS, 104%; in the experiment with SNB-19 CNS, 101%; with U251 CNS it was 101%; in the experiment with PC-3 prostate, 97.2%. Besides, the growth with SK-MEL-5 melanoma was 104%; in the experiment with UACC-62 melanoma, 93.5%; in the experiment on LOX IMVI melanoma it was 86.8%; in the experiment on SK-MEL-28 melanoma, 114%.
Turning to `COc1cc(C2C=C(C)N=C3SC=C(C)N32)cc(OC)c1OC` (stereo not given), the growth in the experiment on HCT-15 colon is -20.4% (active); with HT29 colon, -37.2% (active); in the experiment on SNB-75 CNS, 24.6%; in the experiment with SNB-19 CNS it was 33.5%; in the experiment with U251 CNS, -75.6% (active); in the experiment with PC-3 prostate, -17.6% (active). Besides, the growth was -97.5% (active) with SK-MEL-5 melanoma, -61.3% (active) with UACC-62 melanoma, -82.4% (active) in the experiment on LOX IMVI melanoma and -75.5% (active) in the experiment on SK-MEL-28 melanoma.
On to `CCN1C(=O)N(CC)C2Nn3c(s/c(=C4\C(=O)N(C5CCCC5)c5ccccc54)c3=O)=NC21` (stereo not given), for which the growth in the experiment on HCT-15 colon was 51.2%; with HT29 colon it was 21.3%; with SNB-75 CNS, 8.34% (active); in the experiment on SNB-19 CNS, 79.2%; in the experiment on U251 CNS, 58.9%; with PC-3 prostate, 46.5%. Besides, the growth in the experiment with SK-MEL-5 melanoma is 34.8%; in the experiment with UACC-62 melanoma, 61.9%; in the experiment on LOX IMVI melanoma, 64.5%; with SK-MEL-28 melanoma, 73.4%.
On to `COc1cc(NC(=O)c2cc3ccccc3nc2Nc2ccc(F)cc2)cc(OC)c1OC`, for which the growth in the experiment with HCT-15 colon was 31.8%; with HT29 colon, 69.3%; with SNB-75 CNS, 60.7%; in the experiment with SNB-19 CNS, 61.1%; with U251 CNS, 35.3%; in the experiment on PC-3 prostate, 13.2%. The growth in the experiment with SK-MEL-5 melanoma is -13.8% (active); in the experiment with UACC-62 melanoma it was 37.5%; in the experiment with LOX IMVI melanoma, 32.6%; in the experiment on SK-MEL-28 melanoma, 54.2%.
